Screening data: PubChem, National Center for Advancing Translational Sciences (NCATS)
CtBP-E1A blk: qHTS Assay for Inhibitors of the CtBP/E1A Interaction; activity change, % (test concentration not listed); AlphaScreen GST-E1A/His-CtBP binding, 1536-well; stronger effect = lower value; actives 0.49% (n = 340,000); CtBP / adenovirus E1A interaction (AlphaScreen); in the data active = activity change below about -65%; inconclusive = mostly about -30% to -63%
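Protein mix (5X: 125 nM each GST-E1A, His-CtBP) was incubated with pinned compound 2 h at 37 deg C in dark, in 50 mM Tris pH 8.0 buffer with 300 mM NaCl. Glutathione donor and nickel acceptor beads followed; AlphaScreen signal read after 1 h.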
USP2a block: qHTS Assay for Inhibitors of Ubiquitin-specific Protease USP2a Using CHOP2 as the Reporter; Ubiquitin carboxyl-terminal hydrolase 2 (Homo sapiens), O75604; USP2 core, Ub-CHOP2 coupled fluorogenic reporter, 485/531; Potency, µM (doses to about 38.3 µM), actives largely listed as inhibitors; actives 0.01% (n = 330,000)
Target sequence (O75604 whole entry, looked up): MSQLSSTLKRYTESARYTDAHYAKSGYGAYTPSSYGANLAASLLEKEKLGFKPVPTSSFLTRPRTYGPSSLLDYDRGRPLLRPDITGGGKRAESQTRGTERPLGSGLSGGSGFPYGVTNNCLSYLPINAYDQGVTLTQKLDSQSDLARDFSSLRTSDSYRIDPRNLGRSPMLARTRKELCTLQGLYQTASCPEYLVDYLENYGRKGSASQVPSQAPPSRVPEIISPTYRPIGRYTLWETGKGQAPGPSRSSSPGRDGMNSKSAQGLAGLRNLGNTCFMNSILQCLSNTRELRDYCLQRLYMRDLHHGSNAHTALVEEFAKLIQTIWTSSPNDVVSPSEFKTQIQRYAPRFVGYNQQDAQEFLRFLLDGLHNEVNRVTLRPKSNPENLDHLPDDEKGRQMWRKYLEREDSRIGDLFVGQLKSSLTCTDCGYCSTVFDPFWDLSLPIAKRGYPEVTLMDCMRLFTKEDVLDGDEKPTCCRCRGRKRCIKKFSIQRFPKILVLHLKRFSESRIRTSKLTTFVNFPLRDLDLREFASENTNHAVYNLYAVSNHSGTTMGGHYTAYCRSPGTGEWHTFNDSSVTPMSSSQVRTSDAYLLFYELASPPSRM
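Deubiquitinase activity read as fluorescence (485/531 nm) after Ub-CHOP2 cleavage activates the enterokinase reporter on its substrate; USP2 core 10nM, Ub-CHOP2 and substrate 25nM each, 30min compound preincubation then 60min RT; data normalized to NEM, curves fitted.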
RGS4 inhibitor: Inhibitors of Regulator of G Protein Signaling (RGS) 4: qHTS; Regulator of G-protein signaling 4 (Homo sapiens), P49798; Transcreener GDP fluorescence polarization, RGS4-accelerated GTP hydrolysis; Potency, µM (titrated, usually from 114 µM), actives largely listed as inhibitors; actives 0.039% (n = 390,000); AID 504845, 2011; also: nearly all actives have a fitted effect of over 75% in size
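MLSMR compounds (23 nl, pin-transferred) preincubated 10 min at room temperature with a 500nM (2x) first reagent, then RGS4 at 900nM (2x) plus Transcreener GDP mix added; fluorescence polarization (620/688 nm) read before and after 90 min at 30 °C.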
PI4K2A block: qHTS for small molecular inhibitors of PI4K2A | actives 0.13% (n = 420,000) | activity change, negative = inhibition, % at 76.9 µM | purified PI4K2A, ADP-Glo luminescence, 1 h; stronger effect = lower value; in the data active = activity change below about -50%; inconclusive = mostly about -30% to -49%
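Compounds are screened against recombinant PI4K2A using PI as substrate and ATP, the latter dispensed at 300 microM. Reactions run one hour at ambient temperature before ADP-Glo detection; full inhibition defined by wells lacking enzyme.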
Six1-Eya2 blk: qHTS Assay for Inhibitors of the Six1/Eya2 Interaction. activity change, % (no concentration beside the values). AID 651725, 2012. AlphaScreen GST-Six1/His-Eya2 binding, biochemical; stronger effect = lower value. actives 0.56% (n = 360,000); in the data active = activity change below about -65%; inconclusive = mostly about -30% to -63%
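Compounds are tested against tagged Six1 and Eya2 proteins bridged by glutathione donor and nickel acceptor beads; after a one-hour incubation at 37 °C without light, AlphaScreen emission is recorded.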
Eya2 phos inh: qHTS Assay for Inhibitors of the Phosphatase Activity of Eya2; Protein phosphatase EYA2 (Homo sapiens), O00167; recombinant Eya2, OMFP fluorescence dephosphorylation (OMFP is methylfluorescein phosphate); Potency, µM (doses to about 76.9 µM), usual class: inhibitors; actives 0.006% (n = 330,000)
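Eya2 (0.2 uM) preincubated 10 min at ambient with compound, then OMFP substrate added at 50 uM; 10 min reaction in 50 mM HEPES pH 7.5, 50 mM NaCl, 5 uM MgCl2, 0.05% BSA, 1 mM DTT. Fluorescence read at Ex 485/Em 525 nm.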
A number is an active result; . = inactive; ? = inconclusive; / = no result shown; ! = repeats disagree; [ ] = remark or other dose. A selection: hits, their analogues and other compounds. The true share with any hit is near 0.72%. Unless noted, calls follow the shape of the dose curve; as a rule, active = well fitted curve in the direction sought with a large enough effect; inconclusive = small, poorly fitted or top-dose-only effect, or another doubt; inactive = no such curve, though single readings can be large; an effect the other way counts as inactive or inconclusive.

SMILES | CtBP-E1A blk | USP2a block | RGS4 inhibitor | PI4K2A block | Six1-Eya2 blk | Eya2 phos inh
O=C(CN1C(=O)C2(SCC(=O)N2c2cccc(F)c2)c2ccccc21)NCCc1ccccc1 (stereo unspecified) | / | / | . | . | / | /
COCCn1c(-c2ccccc2)cnc1N | ? | . | . | . | -88.0 | .
CC(=O)Nc1ccc(C(=O)Nc2nc(-c3cccnc3)cs2)cc1 | . | . | ? | . | . | .
O=C(O)c1ccnc(C(=O)O)c1 | ? | . | . | . | -69 | .
Cc1cc2c(cc1S(=O)(=O)CCC(=O)N1CCCCC1C)OCC(=O)N2 (stereo unspecified) | / | / | . | . | / | /
CCOc1ccc2nc(NC(=O)c3cccnc3)sc2c1 | . | . | . | . | . | .
CN(C)S(=O)(=O)N1CCC(n2cnc3cccnc32)CC1 | / | / | . | . | / | /
Oc1c(Br)cc(Br)cc1/C=N/NC(=S)N[C@H]1CC2C=CC1C2 (stereo partly specified) | . | . | ? | . | . | .
C=CC(=O)c1ccc(CCCCCC)cc1 | / | / | 2.7µM | . | / | .
O=C(OCC#CCSc1nnc(-c2cccc3ccccc23)o1)c1ccc(F)c(F)c1 | / | / | / | . | / | /
COCCCNC(=S)N/N=C/c1cccc(OC)c1O | -92.4 | . | . | . | -89.8 | .
COc1ccc(CN(CCN(C)C)c2ncccn2)cc1 | / | / | / | . | / | /
CC[C@]12c3[nH]c4cc(-c5ccco5)ccc4c3CCN1C(=O)[C@@H](CC(=O)NCCC1=CCCCC1)C[C@@H]2C(=O)N1CCN(C(=O)c2ccco2)CC1 | . | . | ? | -53 | . | .
Cc1ccc(NCCN(C)C)c2c(=O)c3cc(O)ccc3sc12 | -67.9 | / | . | . | ? | /
O=C(NCc1cc(Br)cc(Br)c1OC(=O)c1ccccc1[N+](=O)[O-])c1ccccc1 | ? | . | . | . | -72 | .
CSc1nc(N)c2ncn([C@@H]3O[C@H](COP(=O)(O)OP(=O)(O)O)C(O)[C@H]3O)c2n1 (stereo partly specified) | / | / | 0.53µM | . | / | .
COC(=O)[C@]12C[C@H](CC(=O)N3CCN(C(=O)c4ccco4)CC3)C(=O)N(Cc3cccc4ccccc34)C1=C[C@H](C(C)(C)C)O[C@@H]2C | / | / | / | . | / | /
O=c1oc2ccccc2c(O)c1Cc1cc(Cl)c2cccnc2c1O | ? | . | . | . | . | .
COc1ccc(/C=N/NC(=O)c2cc(-c3ccccc3)nc3ccccc23)c(C(=O)O)c1OC | . | . | . | . | . | .
Cc1nn(-c2ccc(F)cc2)c(-n2cccc2)c1C(=O)N1CCN(c2ccc(F)cc2)CC1 | / | / | . | . | / | /
CN(CC(=O)Nc1ccc(Cl)c(C(F)(F)F)c1)C(=O)COc1cccc2cccnc12 | . | / | / | . | . | /
Cc1cc(=O)[nH]c(N/N=C/c2c(O)n(-c3ccccc3)c(=O)c3ccccc23)n1 | ? | . | . | . | -87 | .
Cc1occc1C(=O)N/N=C/c1ccc(N(C)C)cc1 | . | . | . | -86.6 | . | .
O=C(N/N=C/c1ccccn1)c1cc(Br)ccc1O | ? | . | . | . | . | .
Cc1ccc(Nc2c(-c3ccccn3)nc3cccc(C)n23)cc1 | -98 | . | .[11.4 µM] | . | -88 | .
C/C(=N\NC(=O)c1cc(-c2cccnc2)nc2ccccc12)c1ccc(O)cc1O | . | . | . | . | -74 | .
COC(=O)CC1Oc2ccc(Cl)cc2-n2cc(-c3ccc(C)cc3)nc21 (stereo unspecified) | / | / | . | . | / | /
CNC(=S)N/N=C/c1cc(Br)cc(Br)c1O | -97 | . | . | . | -90 | .
COc1cc(/C=N/NC(=O)CN(Cc2ccccc2)S(=O)(=O)c2ccc3c(c2)OCCO3)ccc1O | . | . | . | . | -82 | .
O=C(CN1C(=O)/C(=C/c2ccco2)SC1=S)Nc1ccc(O)c(C(=O)O)c1 | / | . | . | . | . | .
